# DUSP3 inh – blocks human VHR1 dual specificity phosphatase; P51452; inhibition, % at 13.3 µM; recombinant VHR phosphatase, pNPP absorbance; 0.52% of 290,000 active; in the data active = inhibition above about 50%
# Target sequence (P51452 whole entry, looked up): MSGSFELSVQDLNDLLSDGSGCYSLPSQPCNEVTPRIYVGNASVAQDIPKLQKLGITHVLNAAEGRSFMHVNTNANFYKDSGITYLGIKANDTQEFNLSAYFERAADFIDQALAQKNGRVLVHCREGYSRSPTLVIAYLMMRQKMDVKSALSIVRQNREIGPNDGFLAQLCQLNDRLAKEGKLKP
# Anthrax LF prot – inhibitors of Bacillus anthracis lethal factor protease; inhibition, % at 10 µM; AID 588501; 0.12% of 360,000 active; multiplex microsphere protease cleavage assay, LF
# BoNT F protease – BoNT F light chain protease inhibition; Multiplex microsphere protease cleavage assay, flow cytometry; inhibition, % at 10 µM; 0.22% of 360,000 active; AID 588497; in the data active = inhibition above about 35%, passing the limit was not always enough; inconclusive = no clear call, values can overlap the other calls
# Autofluor counter – compound fluorescence in toxin protease inhibitor counterscreen | fluorescence intensity (test concentration not listed) | 3.1% of 360,000 active | compound autofluorescence counterscreen, microsphere flow cytometry; hits give high values; in the data active = fluorescence intensity above about 16000; inconclusive = no clear call, values can overlap the other calls
# BoNT-A LC inh2 – blocks Botulinum neurotoxin A light chain protease; inhibition, % at 10 µM; AID 588499; 0.17% of 360,000 active; multiplex microsphere protease substrate cleavage, flow cytometry
# SARS 3CLpro inh – SARS-CoV 3CLpro protease inhibition; AID 1706; recombinant SARS-CoV 3CLpro, quenched FRET peptide cleavage; P0C6X7; 0.14% of 290,000 active; inhibition, % at 6 µM; in the data active = inhibition above about 12%
# BoNTA LC inh 1 – blocks botulinum neurotoxin A light chain protease. 3% of 720 active. inhibition, % at 10 µM. shares compounds with BoNT F protease. multiplex microsphere protease assay, flow cytometry. AID 602139; in the data active = inhibition above about 32%
# BoNTF LC inh 1 – inhibitors of Botulinum neurotoxin F light chain protease. inhibition, % at 10 µM. shares compounds with BoNT F protease. 720 tested, under 10 active. multiplex microsphere protease cleavage assay, flow cytometry; call rule not given here
# LF protease CP1 – blocks anthrax lethal factor protease; inhibition, % at 10 µM; 720 tested, under 10 active; shares compounds with BoNT F protease; multiplex microsphere protease cleavage assay, LF; AID 602142; call rule not given here
# Hits are given with their value; i = inactive; ? = inconclusive; nt = no result shown. Only some compounds are listed: those with a hit (about 3.9% of all), similar ones and a draw of the others. Rule as the data show it, unless noted: active = inhibition above about 30%; inconclusive = no clear call, values can overlap the other calls; inactive = below that.
SMILES,DUSP3 inh,Anthrax LF prot,BoNT F protease,Autofluor counter,BoNT-A LC inh2,SARS 3CLpro inh,BoNTA LC inh 1,BoNTF LC inh 1,LF protease CP1
CC1Cc2ccccc2N1CC(=O)Nc1cccc(S(N)(=O)=O)c1 (configuration not stated),i,i,i,i,i,i,nt,nt,nt
CC1CN(CCCOc2ccc([N+](=O)[O-])cc2)CC(C)O1 (configuration not stated),i,i,i,i,i,i,nt,nt,nt
C[C@H](CO)N1C[C@H](C)[C@@H](CN(C)S(=O)(=O)c2ccccc2F)Oc2ncc(Br)cc2C1=O,nt,i,i,i,i,nt,nt,nt,nt
Cc1cccc(CCNS(=O)(=O)c2ccc(S(=O)(=O)N3CCC(C)CC3)cc2)c1,nt,i,i,i,i,i,i,i,i
COc1ccc(-n2nnnc2SCC(N)=O)cc1,i,i,i,i,i,i,nt,nt,nt
COc1ccc(C2=NOC(C(=O)NCc3ccccn3)C2)cc1 (configuration not stated),i,i,72,i,i,i,i,i,i
CC(=O)NCc1ccc2[nH]c(C)cc2c1,i,i,i,i,i,i,i,i,i
COc1ccccc1CNCC(O)(c1ccc(F)cc1)c1ccc(F)cc1,i,i,i,i,i,i,nt,nt,nt
CCOc1cc(CNCC2CCCN2CC)cc(Cl)c1OC (configuration not stated),i,i,i,i,i,i,nt,nt,nt
O=C1CC(Nc2ccccc2)C(=O)N1CCc1ccccc1 (configuration not stated),i,i,i,i,i,i,nt,nt,nt
Cc1cc2cc(CNC(=O)CCC(=O)O)ccc2[nH]1,i,i,i,i,i,i,i,i,i
Cc1cccc(OCc2nnc(SCC(=O)NC3CCCC3)n2C)c1,i,i,i,i,i,i,nt,nt,nt
Clc1ccc(/C=C/c2ncc[nH]2)c(Cl)c1,i,i,40,i,i,i,i,i,i
Cc1ccc(NC(=O)CCCCCC2NC(=O)NC2C)cc1 (configuration not stated),i,i,71,i,i,i,i,i,i
O=C(O)c1ccc(CNC(=O)C23CC4CC(CC(C4)C2)C3)cc1,i,i,98,i,i,i,i,i,i
CCC(=O)Nc1ccc(S(=O)(=O)NCCc2ccccc2)cc1,i,nt,nt,nt,nt,i,nt,nt,nt
Cn1nnnc1SCC(=O)NC1CCCC1,i,i,i,i,i,i,nt,nt,nt
CCc1ccc(CN(C)C(=O)CCc2nnc(COc3ccccc3)o2)cc1,i,i,i,i,i,i,nt,nt,nt
Cc1ccc(C)c2nc3sc(C(=O)N4CCCc5ccccc54)c(N)c3cc12,i,30,i,i,i,i,i,i,i
CCOC(=O)c1cnc(SC2CC(=O)N(c3cccc(OC)c3)C2=O)nc1N (configuration not stated),i,i,i,i,i,i,i,i,i
COc1ccc(C(CC(=O)O)NC(=O)COc2cc(C)ccc2C)cc1OC (configuration not stated),i,i,i,i,i,i,nt,nt,nt
CC(C)(C)c1cc(C(=O)CCN2CCOCC2)cc(C(C)(C)C)c1O,i,i,i,i,i,i,i,i,i
COc1ccc(CNC(=O)COC(=O)CC2CC3CCC2C3)cc1OC (configuration not stated),i,i,i,i,i,i,nt,nt,nt
CCOC(=O)[C@]12CCC=C1N(Cc1cccc3ccccc13)C(=O)[C@H](CC(=O)N1CCCC1)C2,nt,i,i,i,i,nt,nt,nt,nt
O=C(CCCc1ccccc1)NCCS(=O)(=O)N1CCN(c2ccccc2)CC1,nt,i,i,i,i,nt,nt,nt,nt
SMILES,DUSP3 inh,Anthrax LF prot,BoNT F protease,Autofluor counter,BoNT-A LC inh2,SARS 3CLpro inh,BoNTA LC inh 1,BoNTF LC inh 1,LF protease CP1
COc1ccc(S(=O)(=O)N2CCSC2C)cc1C (configuration not stated),i,i,44,i,i,i,i,i,i
CS(=O)(=O)N1CCc2cc(C(=O)Nc3ccc(O)cc3)ccc21,i,i,56,i,i,i,i,i,i
O=C(Nc1ccccc1)OC1CCCCc2cccnc21 (configuration not stated),i,30,?,i,?,i,i,i,i
O=C(CC1OC(=O)c2ccccc21)Nc1cccc(S(=O)(=O)N2CCCCCC2)c1 (configuration not stated),i,i,i,i,i,i,nt,nt,nt
Cc1cc2cc(CNC(=O)NC3CCCCC3)ccc2[nH]1,i,i,i,i,37,i,i,i,i
Cc1ccccc1NC(=O)CN(c1ccc(F)cc1)S(C)(=O)=O,i,i,42,i,i,i,i,i,i
COCCCNC(=O)CCCn1c(=O)[nH]c2ccccc2c1=O,i,i,i,i,i,i,nt,nt,nt
CCn1c([N+](=O)[O-])nc2c1c(=O)[nH]c(=O)n2C,i,i,i,i,i,i,nt,nt,nt
CCC(=O)NCc1ccc2[nH]c(C)cc2c1,i,i,i,i,i,i,i,i,i
CC(=O)NC(CCc1ccc(Cl)c(Cl)c1)c1cccc(O)c(=O)c1 (configuration not stated),nt,i,i,i,i,nt,nt,nt,nt
CC(C)C(NC(=O)c1ccccc1NC(=O)C(C)(C)C)C(=O)N1CCOCC1 (configuration not stated),nt,i,i,i,i,nt,nt,nt,nt
c1ccc(OCCSc2nnc3sc4ccccc4n23)cc1,i,i,i,i,i,i,nt,nt,nt
O=C(Nc1ccc(Nc2ccccc2)cc1)c1c(F)c(F)c(F)c(F)c1F,i,40,i,i,i,i,i,i,i
NS(=O)(=O)c1ccc(CNC(=O)C23CC4CC(CC(C4)C2)C3)cc1,i,i,i,i,i,i,nt,nt,nt
CC(C)Cc1cc(C(=O)Nc2ccccc2)c2ccccc2n1,i,i,43,i,i,i,i,i,i
Cc1ccc(C(=O)NC(=O)CSc2ncccc2C(=O)O)cc1,i,i,i,i,i,i,nt,nt,nt
CC(C)=CC1C(C(=O)NCCOc2ccccc2)C1(C)C (configuration not stated),i,i,35,i,i,i,i,i,i
CCCNC(=O)c1ccccc1NC(=O)c1ccccc1N(C)S(=O)(=O)c1ccc(C)cc1,i,i,38,i,i,i,i,i,i
O=C(CCn1nnc2ccccc21)Nc1nnc(COc2ccccc2F)s1,i,i,i,i,i,i,nt,nt,nt
Brc1cccc(OCCCCN2CCCCC2)c1,i,i,35,i,i,i,i,i,i
CCOc1ccc(CC2c3cc(OCC)c(OCC)cc3CCN2C(=O)CN2CCN(C)CC2)cc1OCC (configuration not stated),i,i,35,i,i,i,i,i,i
Cc1nnc(N(C(=O)c2cnccn2)c2ccccc2)s1,i,i,i,i,i,i,i,i,i
Cc1cccc(NC(=O)N2CCCCCC2)c1,i,i,i,i,i,i,nt,nt,nt
O=[N+]([O-])c1ccc(-c2cn3c(n2)CCC3)cc1,i,i,37,?,i,i,i,i,i
CCOC(=O)N1CCN(S(=O)(=O)c2ccc(C(=O)Nc3ccc4c(c3)C(=O)NC4=O)cc2)CC1,i,i,i,i,i,i,nt,nt,nt

# Assay outcomes deposited in PubChem BioAssay by several laboratories.
